# Dicer inh = inhibitors of Dicer pre-microRNA processing, primary screen, biochemical, cat-ELCCA, chemiluminescence | cat-ELCCA pre-miR-21 Dicer processing; hits give high values | z-score at 25 µM | 47,000 compounds, 6% hits | AID 1347074, 2019; in the data active means z-score above about 3, passing the limit was not always enough;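 further: plate controls were vehicle for no effect and no enzyme for full effect; higher signal means more uncleaved substrate so more Dicer inhibition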
# * marks the source's active call; other numbers are inactive results. The entries come from a sample that favours hits as a whole.
SMILES,Dicer inh
COc1ccc(-c2nc3n(n2)C(c2ccc4c(c2)OCO4)C2=C(CC(C)(C)CC2=O)N3)cc1OC (stereo not given),3*
O=C(CCSc1nc2ccccc2s1)Nc1ccc(Br)cc1,-0.61
O=C(Cc1c(F)cccc1Cl)NC(=O)Nc1ccc(Cl)cc1,0.22
COC(=O)C1=C(C(=O)c2ccccc2)C(c2ccccc2OC)n2nnnc2N1 (stereo not given),0.01
CCOC(=O)N1CCN(C2CC(=O)N(c3cccc(Cl)c3)C2=O)CC1 (stereo not given),-0.84
CCCCCCCNC1CC(=O)N(c2ccc(Cl)cc2)C1=O (stereo not given),-0.55
Cn1c(=O)c2c(nc(Sc3ccccc3)n2Cc2ccc(Cl)cc2Cl)n(C)c1=O,1.3
CCOc1ccc(Oc2nc(NCC(C)C)nc(N3CCOCC3)n2)nn1,5.8*
COc1ccc2c(c1)c(=O)oc1c(C)c3oc(C)c(C)c3cc12,0.57
COC(=O)C1=NN(c2ccc(OC)cc2)C2C(=O)N(c3ccc(Br)cc3)C(=O)C12 (stereo not given),0.67
Nc1ccc(-c2nc3ccccc3n2CCOc2ccccc2)cc1,4.3*
O=S(=O)(c1ccc(Cl)cc1)c1nc(Cc2ccccc2)oc1N1CCOCC1,0.86
CCCCCOC(=O)C1=C(C)NC2=C(C(=O)CC(C)(C)C2)C1c1ccccn1 (stereo not given),-0.57
COc1ccc(-c2nnc(SCC(=O)c3ccccc3)o2)cc1,-0.34
Cc1cccc(NC(c2ccccc2)c2ccc3ccc(C)nc3c2O)n1 (stereo not given),1.7
O=C(Nc1ccncc1[N+](=O)[O-])c1cccs1,3.5*
C=CCc1c(CCC)nc(-c2ccccn2)[nH]c1=O,1.8
Cc1c2c(=O)n(-c3nc4ccccc4s3)[nH]c2cc(=O)n1Cc1ccc(C(=O)O)cc1,27*
COC(=O)c1c(NC(=O)COc2ccccc2Br)sc2c1C(C(=O)OC)CC2 (stereo not given),1.2
Cn1c2c(c3ccccc31)/C(=N/OC(=O)c1ccc(Cl)cc1Cl)CCC2,-1.4
Cn1nc(C(C)(C)C)cc1NC(=O)Nc1cccc2ccccc12,1.4
CCn1c(SCCOc2ccc(OC)cc2)nc2ccccc21,-1.9
c1cc2c(cc1CNCCCN1CCOCC1)OCO2,5.8*
COc1cc(C2c3c(oc4ccc(F)cc4c3=O)C(=O)N2CCCN2CCOCC2)ccc1O (stereo not given),0.66
C/C(Nc1ccccc1C)=C1/CCOC1=O,4*
SMILES,Dicer inh
Cc1csc(-c2coc3cc(OC(=O)C(C)NC(=O)OCc4ccccc4)cc(C)c3c2=O)n1 (stereo not given),-0.73
COC(=O)C(C)Nc1n[nH]c(=O)[nH]c1=O (stereo not given),-0.08
CSc1sc(C(=O)N/N=C/c2ccccc2Cl)c2c1C(O)CCC2 (stereo not given),2.7
Cc1onc(-c2c(Cl)cccc2Cl)c1NC(=O)NN(C)C(=S)SCc1c(F)cccc1Cl,0.26
COc1ccc(C2=NN3C(C2)c2cc(OC)ccc2OC3c2cccnc2)cc1 (stereo not given),4.8*
COc1ccc(C2C3CCc4ccccc4C3=NN2CCOC(=O)c2ccc(C(F)(F)F)cc2)cc1 (stereo not given),-0.23
O=C(CC(SCc1ccco1)c1ccc(Cl)cc1)c1ccco1 (stereo not given),0.13
CSc1c(C#N)c(-c2ccc(Cl)cc2)nn1C(=O)c1cccs1,0.03
CSc1sc(C)cc1C1C(C#N)=C(N)N(c2cccnc2)C2=C1C(=O)CC(c1ccccc1)C2 (stereo not given),5.8*
CC(C)(C)C(=O)NC(=S)Nc1ccc(C(F)(F)F)cc1,1.4
Cc1cccc(NCN2C(=O)CCC2=O)n1,-0.35
O=C(NCCN1CCOCC1)c1cc2nc(-c3ccc(Br)cc3)cc(C(F)(F)F)n2n1,1.3
Cc1cc2n(n1)C(c1cccc(Cl)c1)Nc1c(C)cccc1-2 (stereo not given),6.2*
O=C(Nc1ccc(F)c(Cl)c1)Oc1ccccc1,0.75
N#Cc1c(=N)nc2oc3ccccc3c3cc(-c4ccccc4)[nH]c1c23,0.72
Cc1ccc(/C=C/c2onc(C)c2[N+](=O)[O-])o1,-1.3
Nc1ccc2nc(-c3ccc(Cl)cc3)[nH]c2c1,2
O=C(Nc1ccccc1)n1nccc1C(c1ccccc1)c1ccccc1,0.4
COc1cccc(-n2c(-c3cccnc3)n[nH]c2=S)c1,-0.04
CSc1nc(C=Nc2ccc(Cl)cc2)c(O)n1Cc1ccccc1Cl,4.7*
Cc1ccc2c(c1)c1c(n2CC(O)CNCc2ccco2)CCCC1 (stereo not given),5*
CC1CCc2c(sc3nnn(CC(=O)N4CCCCC4)c(=O)c23)C1 (stereo not given),2
Cn1c2c(c(=O)[nH]c1=O)C(c1ccc(-c3ccccc3)cc1)C1=C(N2)c2ccccc2C1=O (stereo not given),4.6*
CCOC(=O)c1c(C)n(-c2ccccc2)c2ccc(OC(=O)c3cccs3)cc12,1.4
CC(C)c1ccc2oc(-c3cccc(N)c3)nc2c1,0.22
SMILES,Dicer inh
CCOc1ccc(C2Nc3c(C)cccc3-c3cc(C)nn32)cc1 (stereo not given),1.2
Cc1ccc(C(=O)COC(=O)c2cccc(N3C(=O)c4c(C)nc5ccccc5c4C3=O)c2)cc1,0.43
Cc1ccc(N2C(=O)C3C4C=CC(CO)(O4)C3C2=O)cc1Br (stereo not given),-0.21
CCSCCOC(=O)C1=C(C)NC2=C(C(=O)CCC2)C1c1ccc(C(=O)OC)cc1 (stereo not given),0.4
Cc1c(Cl)c(C(F)(F)F)nn1CC(=O)Nc1ccc(Br)cc1,1
O=C(Nc1ccc(Cl)cc1)O/N=C/c1ccn(-c2ccccc2)n1,2.3
CCCCN1C(=O)C(O)(CC(=O)c2cc(OC)ccc2OC)c2cc(Br)ccc21 (stereo not given),2.7
CCOCCOC(=O)C1=C(C)NC2=C(C(=O)CC(c3ccccc3)C2)C1c1cccc2ccccc12 (stereo not given),5.2*
CCc1nnc(NC(=O)c2ccccc2O)s1,4.2*
CCCCn1c2ccccc2c2ccccc21,0.42
CCCS(=O)(=O)c1c(S(=O)(=O)CCC)c2ccc(C(N)=O)cn2c1C(=O)c1ccc(F)cc1,35
CCCCNS(=O)(=O)c1ccc(C)c(-c2nnc3c4ccccc4c(C)nn23)c1,0.74
CCCc1nn2c(=O)c(NC(=O)c3ccc(Cl)cc3)cnc2s1,-1.3
COc1ccc(C2=Nc3ccccc3SC(c3ccccc3)C2)c(O)c1 (stereo not given),-3.2
Cc1ccccc1-c1nnc2c3ccccc3c(C)nn12,5*
CCOC(=O)N/N=C(\CN1C(=O)c2ccccc2C1=O)c1ccc(Cl)cc1,1.4
C=CCOc1ccc(C(=O)N(Cc2ccc(OC)c(OC)c2)C2CCS(=O)(=O)C2)cc1 (stereo not given),1.4
COC(=O)C(C)N1C(=O)NC2NC(=O)NC21 (stereo not given),2.4
O=C(CC1(O)C(=O)N(Cc2ccccc2)c2ccc(Br)cc21)c1ccc2c(c1)OCO2 (stereo not given),2.8
C=CCn1c(-c2cccs2)nc2ccccc21,125
Cc1cccc(NC(c2ccc(F)cc2)c2ccc3cccnc3c2O)n1 (stereo not given),8.9*
CSc1cccc(N2C(=O)C3CC=C(C)CC3C2=O)c1 (stereo not given),0.08
CCCc1cc(=O)c2ccc(O)cc2o1,0.12
CCOc1ccc(C2c3c(oc4ccccc4c3=O)C(=O)N2c2ccc(C)cn2)cc1OCC (stereo not given),-1.4
CC1=CCC2C(=O)N(c3ccc(C(=O)OCC(=O)c4ccc(Cl)cc4)cc3)C(=O)C2C1 (stereo not given),0.47
SMILES,Dicer inh
Cc1ccnc(Nc2nc(-c3ccc(O)cc3)cs2)c1,4.5
COC(=O)c1c(NC(=O)c2ccccc2Br)sc2c1CCC2,1.4
CCOC(=O)C1=C(C)NC2=C(C(=O)CCC2)C1c1ccc(CC)cc1 (stereo not given),-0.27
CCCCCc1ccc(C(=O)NCc2cccs2)cc1,-0.45
CC1CC2(C)Oc3ccccc3C3OCC1(COC(=O)Nc1ccccc1)C(C)C32 (stereo not given),0.16
CC(C)(CC(=O)O)CC(=O)NCc1csc2ccc(Cl)cc12,-2.5
CCOc1ncnc2c1[nH]c1ccc(OC)cc12,2
CC(C)(C)OC(=O)NC1CCN(S(=O)(=O)c2ccc(N3C(=O)CC4(CCCC4)C3=O)c(Cl)c2)CC1,-0.93
CC1(C)OC(=O)C2(C(=O)O1)C1C3C4CC5C6C4C1C6C2C53 (stereo not given),0.94
Cc1noc(-c2ccc(Cl)cc2)c1C(=O)NNC(=O)c1ccc(C(F)(F)F)cc1,3.8
NC(=O)C(=O)Nc1ccc2c(c1)OCCO2,-0.6

# Source: PubChem
